Efflux pump mplx – inhibitors of Candida antifungal efflux pumps expressed in yeast; 330,000 compounds, 0.44% hits; S. cerevisiae Candida pump triplex, Nile Red efflux; inhibition, % at 10 µM;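 active = plate passing quality check with inhibition over a set limit, or well fluorescence over plate mean plus 4 SD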;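 also: Nile Red retained in pooled yeast measured as flow cytometry median fluorescence; 0% = buffer negative control and 100% = Enniatin B positive control; higher means more Nile Red kept so more efflux inhibition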
NALP1 inh – blocks the NALP1 inflammasome reconstituted in yeast. S. cerevisiae NALP1/ASC/caspase-1 growth, X-gal OD620, 72 h. inhibition, % at 10 µM. 280,000 compounds, 0.61% hits; in the data active = inhibition mostly above about 24%, no sharp cut-off; inactive = mostly below about 32%
PolyA inhibitor – blocks polyadenylation in yeast reporter cells | S. cerevisiae SKY197-pL101 polyadenylation reporter, beta-gal luminescence; efflux-impaired pdr1/pdr3 knockout yeast; score 100 = 6 SD above DMSO | activity score, % at 12 µM | 300,000 compounds, 0.02% hits;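 active = lowest replicate activity score at least 50, where 100 means six control SD above control mean; inconclusive = lowest score under 50 but half or more replicates reach 50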;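 also: yeast exposed to compound for 9 h at 30 °C; higher score means more reporter readthrough which indicates perturbed polyadenylation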
GASC-1 inh – human JMJD2C demethylase inhibition; Q9H3R0; GST-JMJD2C(1-420) H3K9me3 demethylation, DELFIA europium; inhibition, % at 2.35 µM; 330,000 compounds, 0.069% hits; AID 2099;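 active = more than half of a compound's replicate wells show inhibition beyond 50%, single wells judged on their own value; inconclusive = some, but no more than half, of replicates pass 50% inhibition; inactive = no replicate passes 50% inhibition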;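 also: signal counts dimethyl H3K9 product captured on neutravidin plate; 0% = median of DMSO wells and 100% = 0.3 times that DMSO median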
Target sequence (Q9H3R0 1-420 limits assumed): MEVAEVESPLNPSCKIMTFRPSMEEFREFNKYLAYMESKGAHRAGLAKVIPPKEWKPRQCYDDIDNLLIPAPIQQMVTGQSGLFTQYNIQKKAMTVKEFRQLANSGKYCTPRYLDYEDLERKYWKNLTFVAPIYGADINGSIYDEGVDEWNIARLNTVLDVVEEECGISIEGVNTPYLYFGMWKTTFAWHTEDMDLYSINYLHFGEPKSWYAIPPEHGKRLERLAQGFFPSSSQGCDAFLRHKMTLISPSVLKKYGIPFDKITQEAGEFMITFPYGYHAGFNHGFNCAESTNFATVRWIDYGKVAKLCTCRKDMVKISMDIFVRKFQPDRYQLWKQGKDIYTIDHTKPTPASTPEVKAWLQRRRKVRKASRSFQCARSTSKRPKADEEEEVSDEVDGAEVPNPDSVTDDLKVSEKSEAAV
HDAC3 inhib – blocks human histone deacetylase 3; recombinant HDAC3, fluorogenic peptide/trypsin coupled, fluorescence; inhibition, % at 8.3 µM; 320,000 compounds, 0.15% hits; AID 2718; in the data active = inhibition above about 26%, passing the limit was not always enough; inconclusive = no clear call, values can overlap the other calls
NLRP3 yeast inh – inhibitors of NALP3 inflammasome in yeast. Yeast reconstituted NLRP3/ASC/caspase-1, beta-gal luminescence, 24 h. inhibition, % at 10 µM. 330,000 compounds, 0.39% hits;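 active = inhibition of 50% or more; inactive = inhibition below 50%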;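 also: plate controls were induced DMSO wells for no effect and uninduced yeast grown without galactose for full effect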
Starred values were filed as active, the others as inactive; i = inactive; ? = inconclusive; nt = not tested or not shown. Compounds with a hit are over-represented: about 1.5% of the library has one in this group of screens.

SMILES	Efflux pump mplx	NALP1 inh	PolyA inhibitor	GASC-1 inh	HDAC3 inhib	NLRP3 yeast inh
Cc1cc(NS(=O)(=O)c2ccc(NC(=O)/C=C/c3ccco3)cc2)nc(C)n1	0	38*	14	5	8	15
O=C(CCc1ccccc1F)N1CCN(c2ccc(C(F)(F)F)cn2)CC1	0	5	3	-35	1	32
CCCc1cc(=O)oc2c(CN(CC)CC)c(O)c(Cl)cc12	0	35*	?	-4	i	12
O=C(NCCc1ccc(Cl)cc1)C1CCCO1 (centres undefined)	0	7	-14	17	8	7
O=C(O)CCC(=O)NNC(=O)CCC1CCCCC1	0	27	0	3	-1	9
CCCCNc1nc(-c2ccccc2)c(C(=O)OCC)cc1C#N	0	44*	-16	-7	0	21
COc1ccc(S(=O)(=O)Nc2cccc3c2O[C@H](CN(C)Cc2ccc(C(=O)O)cc2)[C@@H](C)CN([C@H](C)CO)C3=O)cc1	0	nt	nt	58*	-1	-12
Cn1c(=O)c2nc(NCc3ccccc3)cnc2n(C)c1=O	0	4	12	-8	-6	24
COc1ccc(/C=C2\Sc3ccc(C(=O)N4CCCC4)cc3N(C)C2=O)cc1OC	0	22	-7	53*	8	-3
CCn1c(-c2csc3c2CCCC3)n[nH]c1=S	0	24	-8	-6	-1	29
O=C(CN1CCN(c2ccc(F)cc2)CC1)N1CCC(Cc2ccccc2)CC1	0	31*	6	i	3	16
CCOC(=O)C(C)Oc1ccsc1C(=O)OC (centres undefined)	0	-6	5	51*	-2	6
Cc1ccc2sc(N(CCCN(C)C)C(=O)c3nc4ccccc4s3)nc2c1C	0	12	-15	-8	-4	6
COc1ccc(-c2nn(-c3ccccc3)cc2/C=C/C(=O)N2CCOCC2)cc1OC	0	0	-33	0	6	2
CCc1nnc(NC(=O)CSc2nnc(-c3cccnc3)n2CC)s1	0	40*	0	9	-8	12
CC(=O)N1c2ccccc2CCc2ccc([N+](=O)[O-])cc21	0	9	?	7	3	1
CCCCN(CCCC)Cc1cc2ccccc2c2c1COC2	0	44*	15	-9	9	-5
Cc1csc(NC(=O)c2c(O)c3c(n(CC(C)C)c2=O)CCCC3)n1	0	31*	-4	-1	1	-12
COc1ccccc1C(CNC(=O)c1ccc(C)c(S(=O)(=O)N2CCCCC2)c1)N1CCCC1 (centres undefined)	nt	nt	nt	nt	nt	24
COc1ccc(C2=NOC(COc3ccc4c(C)cc(=O)oc4c3)C2)c(OC)c1 (centres undefined)	0	nt	-2	-18	-4	19
COC(c1ccccc1)c1nnc(CCC(=O)N(C)CCc2ccccc2)o1 (centres undefined)	0	30*	?	4	2	5
Cc1cc(NC(=O)CCC(=O)N(CCC(C)C)C(C(=O)NC2CCCC2)c2ccccc2C)no1 (centres undefined)	0	10	-2	1	5	25
OCCC1CN(Cc2cccn2-c2nccs2)CCN1C1CCCCC1 (centres undefined)	0	25*	5	-10	-5	0
CCOc1ccccc1NC(=O)/C=C/C(N)=O	0	54*	-3	-11	9	42
CCC(C)NS(=O)(=O)c1ccc(S(=O)(=O)N(CC(=O)Nc2ccccc2)Cc2ccco2)cc1 (centres undefined)	5	42*	5	-22	-5	14
SMILES	Efflux pump mplx	NALP1 inh	PolyA inhibitor	GASC-1 inh	HDAC3 inhib	NLRP3 yeast inh
Cc1ccc(S(=O)(=O)/C(C#N)=C/c2c(N3CCN(C)CC3)nc3ccccn3c2=O)cc1	0	6	4	-18	5	21
CC(=O)Nc1ccc(SCC(=O)N2CCN(S(=O)(=O)c3ccccc3)CC2)cc1	0	13	?	-6	12	2
O=P(O)(CCc1ccccn1)CN1CCOCC1	0	39*	6	-4	-2	5
CCN(CC)c1ccc(NC(=O)c2cccc(C)c2OC)c(C)c1	0	29*	nt	-1	5	18
COc1ccc(S(=O)(=O)N2CCC(NC(=O)C3CCCCC3)CC2)cc1	0	2	17	17	1	22
Cc1cccc(CNC(=O)c2ccc(NC(=O)C3=CSCCO3)cc2)c1	0	4	-22	17	11	24
COc1ccc2c(c1)OC[C@H]1[C@H]2N2C(=O)CNC(=O)[C@@]2(C)[C@H]1c1ccccc1	0	nt	nt	59*	0	3
Cc1ccc(NC(=S)Nc2cc(C(=O)O)ccc2N2CC3CC(C2)c2cccc(=O)n2C3)cc1C (centres undefined)	0	37*	-11	2	5	21
CC(C)(C)c1ccc(NC(=O)CSc2n[nH]c(=O)n2C2CC2)cc1	0	nt	nt	2	?	4
N#CC1=C(S)N(c2ccccc2)C(c2ccc(-c3cc(Cl)ccc3Cl)o2)NC1=O (centres undefined)	0.5*	7	5	3	12	-5
Cc1ccc(N2CCN(C(=O)C3CCCN(c4ncnc5c4nc4n5CCCCC4)C3)CC2)c(C)c1 (centres undefined)	0	-2	7	19	1	10
O=C(CC1SC(=O)N(c2ccccc2)C1=O)Nc1ccc(Cl)cc1 (centres undefined)	0	-4	-3	0	45*	26
CCC(=O)NC(=S)Nc1ccc(S(=O)(=O)N2CCN(C)CC2)cc1	0	16	1	14	6	18
Cc1ccccc1-c1nn(-c2ccc(F)cc2F)cc1CNCCCO	0	20*	-3	18	6	13
COc1cccc(N2C(=O)C3C(C2=O)C3(c2ccccc2)c2ccccc2)c1 (centres undefined)	0	32*	-17	4	13	4
CCC(=O)N1CCN(c2ccc(NC(=O)c3ccc(N4CCOCC4)c([N+](=O)[O-])c3)cc2)CC1	0	38*	-9	-8	3	25
COc1ccccc1-c1noc2ncnc(Nc3ccc4c(c3)OCO4)c12	0	17	5	-5	-4	41
O=c1c(-c2ccco2)[n+]([O-])c2ccccc2n1OCc1c(F)cccc1F	0	-12	-19	2	4	19
CC(C)NCCCCOc1ccc(Br)cc1Cl	0	28*	21	1	2	20
CCN(CC)c1ccc(/C=C/c2nc3ccccc3s2)cc1	1.0*	16	-12	0	4	17
CC(C)(C)CNC(=O)[C@]1(C)CCC[C@@]2(C)C3CC[C@@]4(C)C[C@]3(CCC21)CC4=O (some centres undefined)	0	nt	nt	10	-2	37
